Screens as filed in PubChem.
Rows were chosen to be rich in hits. Some 3.1% of all compounds tested hit in one or more screens of this group.
p53null 39C tox = qHTS Screen for Compounds that Selectively Target Cancer Cells with p53 Mutations: Cytotoxicity of p53 Null Cells at the Nonpermissive Temperature; H1299 p53-null (neo) cells, 39C, ATPlite viability, 24 h; Potency, µM (highest dose often 46.1 µM), inactives show at the top dose activity, negative = cell killing, usual class: cytotoxic; 55,000 tested, 0.97% active; AID 904, 2007;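 further: 0% = DMSO only and -100% = full killing by 100 µM tamoxifen; nearly all actives have a fitted effect of over 50% in size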
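H1299 lung cancer cells, p53-null (H1299-neo) or expressing p53 A138V (H1299-p53A138V), were plated overnight at 37C, then exposed to compounds at up to 46 uM for 24 hr at 39C. Viability was read by ATP-based luminescence.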
OvCa metastasis = Primary qHTS assay for Inhibitors of ovarian cancer metastasis using an organotypic tumor microenvironment (TME) model | SKOV3ip1-GFP adhesion/invasion on 3D omental model, fluorescence | 46,000 tested, 0.1% active | Potency, µM (doses to about 45.8 µM), without a hit: at the top dose activity change, negative = inhibition, usual class: inhibitors;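 further: plate controls were DMSO wells for no effect and tomatine positive control wells for full effect; nearly all actives have a fitted effect of over 65% in size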
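qHTS, 4-pt dose (0.36-46 umol/L); SKOV3ip1-GFP, 1,200 cells/well, no FBS; primary omental fibroblast/mesothelial co-culture 48 h pre-grown; 2 h RT + 16 h 37 C; PBS wash, 4% PFA; GFP count 488/509 nm.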
PMP22 txn prim = Cell-based coincidence reporter assay to measure PMP22 gene transcription in S16 Pmp22-F2sN cells - Primary screen. S16 Pmp22-F2sN Schwann cells, FLuc/NLuc coincidence luminescence, 24 h. Potency, µM (titrated, usually from 57.5 µM), for inactives: at the top dose activity change, negative = inhibition, hits mostly inhibitors. 43,000 tested, 2% active. AID 1508649, 2021; active means clear falling dose curves in both reporters; inconclusive means both reporters move, but less clearly or upward; inactive means either reporter flat; the % is the NLuc reporter signal
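S16(c9) Schwann cells with FLuc/NLuc coincidence reporter in the Pmp22 3' UTR; compounds pin-transferred, 24 h at 37C. Dual-luciferase read: FLuc first, then NLuc after Stop&Glo, each 10 min at room temperature.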
p53null 32C kill = qHTS Screen for Compounds that Selectively Target Cancer Cells with p53 Mutations: Cytotoxicity of p53 Null Cells at the Permissive Temperature; H1299-neo p53 null cells, ATP luminescence, 24 h, 32C; 55,000 tested, 0.62% active; Potency, µM (top dose mostly 46.1 µM), for inactives: top-dose activity change, negative = cytotoxicity, hits mostly cytotoxic;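 further: 0% = DMSO only and -100% = full killing by 100 µM tamoxifen; nearly all actives have a fitted effect of over 55% in size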
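Luminescent ATP readout gave cell viability of p53-null H1299-neo cells after a 24 h compound exposure at the permissive 32C. Titrations ran up to 46 uM, and AC50s were fitted with the standard Hill equation.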
S16 F2sN tox = Cell viability qHTS assay in S16 Pmp22-F2sN cells; S16 Pmp22-F2sN Schwann cells (luciferase reporters placed in the Pmp22 gene) viability, CellTiter-Glo, 24 h; Potency, µM (highest dose often 57.5 µM), for inactives: at the highest dose activity change, negative = cytotoxicity, most hits filed as cytotoxic; 43,000 tested, 0.48% active; AID 1508642, 2021; further: nearly all actives have a fitted effect of over 65% in size
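S16 Schwann cells carrying the Pmp22-F2sN reporter, seeded in 1536-well format, were exposed to library compounds for 24 h at 37C. Viability was read as CellTiter-Glo luminescence after 15 min at room temperature.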
mTORC1 inh = Acumen qHTS Assay for Inhibitors of the mTORC1 Signaling Pathway in MEF (Tsc2-/-, p53-/-) Cells: Sytravon; 44,000 tested, 0.78% active; Potency, µM (top dose mostly 38.3 µM), without a hit: at the top dose activity change, negative = inhibition, hits mostly inhibitors; Tsc2-/- p53-/- MEF, phospho-rpS6 immunofluorescence/PI, 24 h;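 further: plate controls were DMSO for no effect and rapamycin for full effect; nearly all actives have a fitted effect of over 50% in size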
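Readout is phospho-S6 Alexa 488 signal normalized to PI per well, reported as % active cells with thresholds set from rapamycin (7.5 nM) and DMSO controls. Cells: Tsc2-/-, p53-/- MEFs, 24 hrs compound at 37 C; PI cell number serves as viability.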
* hit, by the source's call; i = inactive; ? = inconclusive; . = no result given; [ ] = dose if it differs, or a comment. Unless noted, the call rests on the fitted dose curve; in most records, active means well fitted curve in the direction sought with a large enough effect; inconclusive means small, poorly fitted or top-dose-only effect, or another doubt; inactive means no such curve, though single readings can be large; an effect the other way counts as inactive or inconclusive. Unless noted, on the % scale 0 is the no-effect control and ±100 the full control effect; potency means the concentration at half of the fitted maximal effect.

SMILES	p53null 39C tox	OvCa metastasis	PMP22 txn prim	p53null 32C kill	S16 F2sN tox	mTORC1 inh
COc1ccc(Cc2ccc(NC(N)=O)cc2)cc1-c1cccc(Cl)c1	.	3%	.	.	.	.
CCCCN1C(=O)C(O)(CC(=O)c2ccc(C(C)(C)C)cc2)c2ccccc21 (stereo unspecified)	20µM*	-12%	?	56%	?	?
COc1cccc(Nc2sc(C(=O)c3ccc(Cl)cc3)c(N)c2C(=O)NCc2ccc(C)cc2)c1	10%	-3%	8.9µM*	-13%	?	?
Cc1cccc(NC(=O)CCCn2c(C)c3cnn(-c4ccccc4)c(=O)c3c2C)c1C	-7%	i	-22%	-3%	-4%	1%
Cn1cc(-c2ccc3nnc(Sc4ccc5ncccc5c4)n3n2)cn1	.	-1%	.	.	.	.
Cc1ccc(Cl)cc1N1CCN(C(=O)C2CCN(Cc3nc(-c4cccc(Cl)c4)oc3C)CC2)CC1	25µM*	-6%	?	0%	?	2%
C[C@H](NCc1ccc2c(c1)nc(NC(=O)c1ccc(-c3cn[nH]c3)s1)n2CCc1ccccc1)C(C)(C)C	.	19µM*	.	.	.	.
CCOC(=O)Cc1c(C)nc2c(-c3ccc(OC)c(OC)c3)c(C)nn2c1C	?	-8%	14µM*	5%	?	7%
NS(=O)(=O)c1ccc(Nc2nc(OCC3CCCCC3)c3[nH]cnc3n2)cc1	.	41%	.	.	.	.
COc1ccc(C(=O)NC(c2ccccc2Cl)c2cc(Cl)c3cccnc3c2O)cc1 (stereo unspecified)	10%	-29%	?	?	3.2µM*	?
CCOC(=O)COc1ccc(F)cc1C(=O)c1ccn2nc(-c3ccc(C)cc3)cc2n1	.	i	-3%	.	?	1%
Cc1ccc(-n2ncc(C(=O)NCCCN3CCc4ccccc4C3)c2C2CCN(C(=O)OC(C)(C)C)CC2)c(C)c1	?	-3%	?	8%	?	9.3µM*
O=C(CCCN1C(=O)C(c2ccccc2)Oc2cccnc21)Nc1ccccc1C(F)(F)F (stereo unspecified)	10%	i	?	3%	19%	-6%
O=C(Nc1nnc2n1CCS2)c1cc(C(F)(F)F)cc(C(F)(F)F)c1	16%	6%	8.9µM*	7%	?	0%
CC(C)Sc1nc2sc3c(c2c(=O)n1-c1ccccc1)CCCC3	13%	4%	?	-1%	14%	4%
CS(=O)(=O)c1ncc(Cl)c(C(=O)N2CCN(c3cccc(Cl)c3)CC2)n1	-95%	?	?	14µM*	3.2µM*	0.46µM*
COc1ccc(-c2nc(SCC(=O)Nc3cccc(C(C)=O)c3)n[nH]2)cc1	25µM*	12%	9%	?	-4%	-5%
Cc1nc(N)sc1-c1ccnc(Nc2ccc(N3CCOCC3)cc2)n1	.	-18%	.	.	.	.
COc1cccc(OC)c1-c1cc(C(=O)NC2(C(=O)O)C3CC4CC(C3)CC2C4)nn1-c1ccnc2cc(Cl)ccc12 (stereo unspecified)	.	13%	.	.	.	.
CCNC(=O)Nc1ccc2ncc(Nc3ccc(C)cc3)nc2n1	.	-4%	.	.	.	.
O=C(CC(Nc1ccc(Cl)cc1)C(=O)O)c1ccccc1 (stereo unspecified)	14µM*	.	.	?	.	.
Cc1cc(CN2CCN(c3c(Br)cnc4nc(-c5ccc(N6CCN(C)CC6)cc5)[nH]c34)CC2)no1	.	3%	.	.	.	.
Cc1ccc(NC(=O)C2CCN(c3nnc(C)c4c(C)n(-c5ccccc5)nc34)CC2)cc1Cl	30%	-3%	-3%	-4%	11%	-8%
Cc1ccc(CSc2ncc(Cl)c(C(=O)Nc3nc4ccc(C)cc4s3)n2)cc1	-4%	-13%	3%	-6%	-2%	4%
COc1ccc(S(=O)(=O)Nc2ccc3oc4c(c3c2)CCCC4)cc1	22µM*	-21%	-19%	42%	1%	?
SMILES	p53null 39C tox	OvCa metastasis	PMP22 txn prim	p53null 32C kill	S16 F2sN tox	mTORC1 inh
O=C(Nc1ccc2oc(-c3ccc4ccccc4c3)nc2c1)c1cc(Br)ccc1Cl	-15%	?	?	-4%	-4%	16µM*
O=C(NCCN1CCCCC1)c1ccc(Cn2c(SCc3ccc(F)cc3)nc3cccnc32)cc1	?	?	-6%	16µM*	?	-10%
CCOc1ccc(S(=O)(=O)NCC(c2ccco2)S(=O)(=O)c2cccs2)cc1 (stereo unspecified)	20%	-1%	?	1%	?	1%
Fc1ccc(N2CCN(c3ncnc4c3nc3n4CCCC3)CC2)cc1	-20%	6%	4.5µM*	?	?	-1%
CCNC(=O)C1CCN(c2nnc(C)c3c(C)n(-c4ccc(OC)cc4)nc23)CC1	10%	-2%	?	2%	-17%	-3%
COc1cc(OC)cc(C(=O)Nc2ccc3c(c2)OCCO3)c1	6.3µM*	i	-5%	7.9µM*	?	5%
COc1cccc(Nc2c(C(N)=O)cnc3c(C)cc(S(=O)(=O)c4cccc(C(=O)N(C)C)c4)cc23)c1	.	-9%[23.2 µM]	.	.	.	.
COc1ccc(C(=O)CC2(O)C(=O)N(Cc3ccccc3Cl)c3ccccc32)cc1 (stereo unspecified)	9%	i	?	26%	-24%	?
c1ccc2c(CCNc3ccc(Nc4ccncc4)cc3)c[nH]c2c1	.	-26%	.	.	.	.
COc1cc2cc(CNc3ccc(C)cc3)c(=O)n(CC(=O)Nc3ccc(F)cc3F)c2cc1OC	-16%	-23%	-49%	-1%	-1%	5.2µM*
Cc1ccccc1CC1C(=O)Nc2ccc(Br)cc21 (stereo unspecified)	-12%	i	-56%	-7%	?	-14%
C=CCc1c(C)nc2nc(SCC(=O)Nc3ccc(C)c(C)c3)nn2c1C	-4%	-23%	?	-6%	?	10µM*
